# The source made the active and inactive calls. How the calls were made is not given here.
# Test: compounds quenching green fluorescent protein signal – biochemical, plate reader, dry powder, artefact control, dose response (AID 493243)
# Conditions: GFP fluorescence counter-screen
structure (smiles),measurement,value
CCn1nc(/C=C/c2ccccc2)nc2c(=O)n(C)c(=O)nc1-2,AC50,221 nM (active)
